Data on 12 compounds can be found in PubChem BioAssay (NCI).

The panel holds about 83,000 compounds, 20% with a hit somewhere; the sample as a whole holds those more often.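 Single-concentration screen, 48 h exposure, 96-well plates. Endpoint: percent growth. Below 10 = active.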 Values without a mark were called inactive. The source made the active and inactive calls.

Test systems include SK-MEL-2 melanoma; EKVX NSCLC; SN12C renal; UO-31 renal; TK-10 renal; ACHN renal; CAKI-1 renal; A498 renal; CCRF-CEM leukemia; MOLT-4 leukemia.
Assay in all cases: NCI-60 one-dose screen, 48 h (100 = growth as untreated, 0 = no growth, -100 = all killed)
Common to all, as to details: 10 µM unless noted

For the compound `C[C@H]1OC(=O)/C=C/[C@@H](O)[C@@H](O)CCCCCCCC[C@@H]1O`, the growth is 102% with SK-MEL-2 melanoma; 99.6% in the assay on EKVX NSCLC; 101% with SN12C renal; 82.6% in the assay on UO-31 renal; 96.9% with TK-10 renal; 100% in the assay on ACHN renal. Besides, the growth with CAKI-1 renal is 96.3%; in the assay with A498 renal, 71.1%; in the assay on CCRF-CEM leukemia it was 62.4%.
Consider `O=P(O)(c1ccccc1)c1ccccc1I`, for which the growth in the assay with SK-MEL-2 melanoma is 96%; in the assay on EKVX NSCLC, 94.7%; with SN12C renal, 99.3%; in the assay with UO-31 renal it was 83.4%; in the assay with TK-10 renal, 102%; in the assay on ACHN renal it was 106%. For the same compound, the growth in the assay on CAKI-1 renal is 90.1%; with A498 renal it was 92.6%; in the assay with CCRF-CEM leukemia it was 94.6%; in the assay with MOLT-4 leukemia it was 97.7%.
On to `Cc1csc(Nc2nc(-c3cccc(Br)c3)nc(C(Cl)(Cl)Cl)n2)n1`, for which the growth was 104% with SK-MEL-2 melanoma; 22.8% in the assay with EKVX NSCLC; 78.5% with SN12C renal; 49.4% in the assay on UO-31 renal; 49.9% in the assay on TK-10 renal; 0.817% (active) in the assay with ACHN renal. Further, the values for the growth with CAKI-1 renal, in the assay with A498 renal and in the assay with CCRF-CEM leukemia were 21.6%, 31.5% and 91.4%, respectively.
Take `C[C@H]1[C@H]2C3=CC[C@@H]4[C@@]5(C)C/C(=C/c6ccco6)C(=O)C(C)(C)[C@@H]5CC[C@@]4(C)[C@]3(C)CC[C@@]2(C(=O)N2CCOCC2)CC[C@@H]1C`: the growth in the assay with SK-MEL-2 melanoma was 106%; in the assay on EKVX NSCLC it was 88.4%; in the assay with SN12C renal it was 73.8%; with UO-31 renal, 49%; in the assay on TK-10 renal, 99.6%; in the assay with ACHN renal, 53.7%. In addition, the growth was 42.5% in the assay on CAKI-1 renal, 94% in the assay with A498 renal and 14.2% in the assay on CCRF-CEM leukemia.
`COc1cc(/C=C/c2cc(/C=C/c3ccc(O)c(OC)c3)n(-c3ccccc3)c(=O)n2)ccc1O`: the growth was 79.5% in the assay on SK-MEL-2 melanoma; 71.4% in the assay with EKVX NSCLC; 71.4% in the assay on SN12C renal; 58.6% in the assay with UO-31 renal; 113% with TK-10 renal; 81.1% in the assay with ACHN renal. Besides, the results for the growth with CAKI-1 renal, with A498 renal and with CCRF-CEM leukemia were 83.7%, 108% and 28.5%, respectively.
Regarding `C[C@H]1[C@@H]2[C@H]3CC[C@@H]4[C@@]5(C)Cc6c([nH]c7ccccc67)C(C)(C)[C@@H]5CC[C@@]4(C)[C@]3(C)CC[C@]23CO[C@]1(C)[C@@H](C(=O)/C=C/c1ccccn1)C3`, the growth in the assay with SK-MEL-2 melanoma was 115%; in the assay with EKVX NSCLC, 102%; with SN12C renal it was 87.1%; in the assay with UO-31 renal, 60.4%; in the assay on TK-10 renal it was 123%; in the assay on ACHN renal, 92.4%. For the same compound, the growth was 63% in the assay on CAKI-1 renal, 101% in the assay with A498 renal, 63% in the assay on CCRF-CEM leukemia and 78.8% in the assay with MOLT-4 leukemia.
As to `COc1ccc(C2(Cl)c3ccccc3N(c3ccccc3)c3ccccc32)cc1`, the growth was -39.9% (active) in the assay on SK-MEL-2 melanoma; 0.119% (active) in the assay on EKVX NSCLC; -1.51% (active) in the assay with SN12C renal; 7.46% (active) in the assay on UO-31 renal; 8.72% (active) with TK-10 renal; 4.85% (active) in the assay with ACHN renal. Besides, the growth was 7.42% (active) with CAKI-1 renal, -26.5% (active) with A498 renal, 20.6% in the assay on CCRF-CEM leukemia and 12.7% in the assay on MOLT-4 leukemia.
In the case of `CC1(C)C(=O)CC[C@]2(C)[C@H]3C(=O)C=C4[C@@H]5C[C@@](C)(C(=O)NCCNCCN)CC[C@]5(C)CC[C@@]4(C)[C@]3(C)CC[C@@H]12`, the growth is 121% in the assay with SK-MEL-2 melanoma; 105% in the assay on EKVX NSCLC; 86% with SN12C renal; 76.8% with UO-31 renal; 147% with TK-10 renal; 104% in the assay on ACHN renal. The growth is 92.5% in the assay on CAKI-1 renal, 101% in the assay with A498 renal, 75.9% with CCRF-CEM leukemia and 82.5% with MOLT-4 leukemia.
Regarding `Cn1c(=O)c2c(ncn2CC(=O)Nc2ccc(S(N)(=O)=O)cc2)n(C)c1=O`, the growth is 104% in the assay on SK-MEL-2 melanoma; 103% in the assay on EKVX NSCLC; 105% in the assay on SN12C renal; 88.8% in the assay with UO-31 renal; 91.8% with TK-10 renal; 111% in the assay on ACHN renal. In addition, the growth is 93.8% with CAKI-1 renal, 105% in the assay on A498 renal, 97.5% with CCRF-CEM leukemia and 103% in the assay with MOLT-4 leukemia.
Consider `C=COCCCCCCCCCCCCCCCCCC`, for which the growth was 111% in the assay on SK-MEL-2 melanoma; 118% in the assay on EKVX NSCLC; 88.4% in the assay with SN12C renal; 124% with UO-31 renal; 101% in the assay on TK-10 renal; 108% with ACHN renal. For the same compound, the growth in the assay with CAKI-1 renal was 99.7%; in the assay with A498 renal, 92.7%; with CCRF-CEM leukemia it was 91.5%; in the assay on MOLT-4 leukemia, 96.3%.
For the compound `Cc1cc2nc3c4cc(Cl)ccc4n(CCN(C)C)c3nc2cc1C`, the growth in the assay on SK-MEL-2 melanoma is 43.6%; in the assay with EKVX NSCLC, 20.4%; in the assay with SN12C renal it was 17.7%; in the assay on UO-31 renal, -45% (active); in the assay with TK-10 renal, 19.4%; in the assay with ACHN renal, -10% (active). For the same compound, the growth in the assay with CAKI-1 renal is -7.17% (active); with A498 renal it was 73.9%; in the assay on CCRF-CEM leukemia, 24.6%.
Turning to `O=S(=O)(NCCNc1cc(-c2cn(-c3ccccc3)nc2-c2cccc(O)c2)ccn1)c1ccc(C(F)(F)F)cc1`, the growth was 56.2% in the assay on SK-MEL-2 melanoma; 52.3% with EKVX NSCLC; 33.9% in the assay with SN12C renal; -39.8% (active) in the assay with UO-31 renal; 59.9% with TK-10 renal; 18.3% with ACHN renal. Besides, the growth in the assay with CAKI-1 renal is -1.88% (active); with A498 renal, 52.6%; in the assay with CCRF-CEM leukemia, 16.9%.
